EWS-Fli block: EWS/Fli-driven NR0B1 reporter inhibitors, primary screen, A673 cells, NR0B1 luciferase, luminescence, MLPCN library; viability-normalised; inhibition, % at 12.6 µM; 350,000 tested, 0.67% active; AID 651661, 2012;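 active means mean inhibition of at least 50% after viability correction, with every replicate also passing that limit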;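 further: firefly luciferase signal divided by Alamar Blue viability fluorescence both relative to DMSO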
TROY NFkB inh: inhibitors of TROY-driven NF-kB signaling, primary screen, Q293 LMP1-TROYcd cells, NF-kB luciferase, uHTS; AID 1347056, 2019; inhibition, % at 10 µM; Q293 LMP1-TROYcd NF-kB luciferase reporter, 4 h; 360,000 tested, 0.98% active;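 active means compounds whose plate-normalised and pattern-corrected inhibition of the luciferase reporter signal at the single screening dose is 50% or more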
LGR2 inh: inhibitors of bursicon-induced LGR2 CRE-luciferase signal, primary screen, cell-based, HEK293, CRE-luciferase reporter, bursicon stimulation | Drosophila bursicon receptor LGR2 (rickets) | bursicon-stimulated, 4 h | inhibition, % at 9.99 µM | 380,000 tested, 0.35% active;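 active means drop in luminescence signal, shown as inhibition above about 50% in the replicate tests, limit read from the data, passing the limit was not always enough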;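 further: agonist challenge used bursicon conditioned medium at about half maximal strength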
LMP1 NFkB inh: EBV LMP1-driven NF-kappaB luciferase reporter inhibitors, primary screen, cell-based, luminescence, single point; LMP1-induced NF-kappaB luciferase reporter cells; 350,000 tested, 0.69% active; AID 504558, 2011; inhibition, % at 12.5 µM; in the data active means inhibition above about 41%;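 further: 0% = neutral control wells and 100% = reference inhibitor control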
TWEAK Fn14 block: inhibitors of TWEAK-Fn14 signaling, primary screen, luciferase reporter cells, uHTS. AID 1159606, 2016. TWEAK-stimulated Fn14 reporter cells, luciferase luminescence, 8 h. 360,000 tested, 2% active. inhibition, % at 10 µM; in the data active means inhibition above about 50%
Numbers without * were called inactive; . = no result given. Only some compounds are listed: those with a hit (about 2.5% of all), similar ones and a draw of the others.

SMILES	EWS-Fli block	TROY NFkB inh	LGR2 inh	LMP1 NFkB inh	TWEAK Fn14 block
O=S(=O)(c1cccs1)N1CCN(CC(O)COc2cc(Cl)ccc2Cl)CC1 (configuration not stated)	.	52*	15	24	30
CN1C(=O)c2cc(NS(=O)(=O)c3ccc(Cl)cc3)ccc2OC[C@@H]2O[C@@H](CC(=O)N3CCc4ccccc4C3)CC[C@H]21	8	.	0	.	.
CCOc1ccc(NC(=O)c2cnsn2)cc1	.	35	.	56*	57*
O=C(Nc1ncnc2c1C(c1ccccc1)c1c(ccc3ccccc13)O2)c1ccccc1 (configuration not stated)	26	13	1	-3	54*
COc1ccc(S(=O)(=O)Nc2ccc3c(c2)C(=O)N([C@H](C)CO)C[C@H](C)[C@@H](CN(C)C(=O)CCC(F)(F)F)OCCCC[C@@H](C)O3)cc1	-3	.	17	.	.
CCCNC(=O)N1[C@@H]2c3ccc(-c4ccccc4OC)c(=O)n3C[C@H]1[C@H](CO)[C@H]2C(=O)NCC	-3	.	-10	.	.
O=C(/C=C/c1ccccc1)NC(NC(=S)Nc1ccc(C(=O)O)cc1)C(Cl)(Cl)Cl (configuration not stated)	.	0	0	-1	-3
CCCNC(=O)N1[C@H](CO)[C@@H](c2ccccc2-c2ccc(C)cc2)[C@@H]1C#N	-9	.	-24	.	.
CC(=O)CC1c2cc(F)ccc2C=C(c2ccsc2)N1c1ccc(C#CC2(O)CCCCC2)cc1 (configuration not stated)	10	-13	-23	.	57*
CCCC#Cc1cnc2c(c1)C(=O)N([C@H](C)CO)C[C@H](C)[C@@H](CN(C)C(=O)Nc1ccc(OC)cc1)O2	-4	.	-5	.	.
O=c1c(Br)ccc(Br)cc1Br	37	-34	19	-2	104*
COCCNC(=O)C[C@@H]1CC[C@H](NS(=O)(=O)c2ccc(C)cc2)[C@@H](CO)O1	-10	.	-2	.	.
O=C(O)/C=C/c1ccc2ccccc2n1	.	-19	.	76*	-9
O=C(O)CCN1C(=O)C2C3c4ccccc4C(c4ccccc43)[C@@H]2C1=O (some centres not stated)	5	8	1	-6	9
COc1ccc(-n2ncc3c(NC(C)C)ncnc32)cc1	.	27	.	37	64*
O=C(Nc1cccc(Cl)c1)N[C@H]1CC[C@@H](CCn2cc(Cc3ccccc3)nn2)O[C@H]1CO	6	.	21	.	.
Cc1ccccc1-c1cc2c(nn1)-c1ccccc1C2=O	.	85*	.	2	46
CC(=O)N(C)c1ccc(NS(=O)(=O)Cc2ccccc2)cc1	.	57*	.	-6	45
CCc1ccccc1NC(=O)CCS(=O)(=O)c1ccc(Br)cc1	9	-16	-3	-7	70*
Oc1ccc(/C=N/NC(=S)Nc2cccnc2)c(O)c1O	-36	-17	4	-3	50*
Nc1cccc(-c2cc3ccccc3oc2=O)c1	-13	67*	-127	22	60*
COCC(=O)N1CC2(C1)[C@H](c1ccc(-c3cccc(C)c3)cc1)[C@H](CO)N2C(=O)C1CC1	-4	.	16	.	.
COc1cc2c(cc1OC)C(=O)N1[C@H]3c4cc(C)ccc4OC[C@@H]3[C@H](c3ccccc3)[C@]1(C)C(=O)N2	58*	19	12	-16	8
N#Cc1c(-c2ccc(Br)cc2)cc(-c2cccnc2)nc1N	6	0	-8	3	7
COc1ccc(NC(=O)Nc2ccc3c(c2)CC(=O)N([C@H](C)CO)C[C@@H](C)[C@H](CN(C)C(=O)Nc2ccc(F)cc2)O3)cc1	-13	.	-19	.	.
SMILES	EWS-Fli block	TROY NFkB inh	LGR2 inh	LMP1 NFkB inh	TWEAK Fn14 block
NC(=O)NC(=O)COC(=O)CCCSc1nc2ccccc2s1	29	39	-5	-6	61*
COCC(=O)Nc1ccc2c(c1)OC[C@H](C)N(Cc1ccccc1OC)C[C@H](C)[C@@H](OC)CN(C)C2=O	4	.	-11	.	.
COc1ccc(CN(C)C[C@H]2Oc3ccc(NC(=O)NC(C)C)cc3C(=O)N([C@@H](C)CO)C[C@H]2C)cc1	.	.	21	.	.
COCC(=O)Nc1ccc2c(c1)C(=O)N(C)[C@H]1CC[C@H](CC(=O)N3CCc4ccccc4C3)O[C@H]1CO2	-1	.	10	.	.
Cc1ccc(S(=O)(=O)N(C)C[C@@H]2Oc3ccc(NC(=O)CCC(F)(F)F)cc3CC(=O)N([C@H](C)CO)C[C@@H]2C)cc1	45	.	-2	.	.
Cc1cc2ncn(CS(C)(=O)=O)c2cc1C	3	-7	18	6	0
COc1cccc2cc(-c3csc(NC(=O)CCC(=O)NCCCN4CCC(C)CC4)n3)c(=O)oc12	33	21	-2	26	59*
O=C(c1cccc(NS(=O)(=O)c2ccc(F)c(F)c2)c1)N1CCN(C(c2ccccc2)c2ccccc2)CC1	-9	11	.	-12	57*
CO[C@@H]1CN(C)C(=O)c2cc(NC(=O)C3CC3)ccc2OC[C@H](C)N(Cc2ccc(F)cc2)C[C@H]1C	2	.	12	.	.
C[C@@H]1CCCCO[C@H](CN(C)Cc2ccncc2)[C@H](C)CN([C@H](C)CO)C(=O)c2cc(NS(=O)(=O)c3ccccc3)ccc2O1	-1	.	4	.	.
C[C@@H]1CN([C@H](C)CO)S(=O)(=O)c2ccc(-c3ccncc3)cc2O[C@@H]1CN(C)CC1CC1	-5	.	11	.	.
CCOC(=O)CS(=O)(=O)c1nc(-c2ccc(F)cc2)cc(C(F)(F)F)n1	.	51*	.	69*	57*
Cc1c(/C=N/NC(=O)c2cccnc2)c2ccccc2n1Cc1ccccc1	33	12	-2	3	56*
CC1(C)CC(N2CCC(=O)NC2=S)CC(C)(C)N1	-5	6	-2	-2	-8
C[C@@H]1CN([C@@H](C)CO)S(=O)(=O)c2ccc(C#Cc3ccncc3)cc2O[C@H]1CN(C)C(=O)Nc1ccc2c(c1)OCO2	71*	.	.	.	.
O=C(Nc1ccccc1)c1nc[nH]c1C(=O)NCCCCCCNC(=O)c1[nH]cnc1C(=O)Nc1ccccc1	20	26	.	-13	69*
O=C(Nc1ccc2c(c1)OCCO2)C1CCCN(S(=O)(=O)Cc2ccccc2)C1 (configuration not stated)	.	24	.	3	54*
COc1ccc(Nc2oc(COc3ccc(OC)cc3)nc2C#N)cc1	.	9	.	33	86*
C=CCn1c(SCC(=O)Nc2sccc2C(N)=O)nc2ccccc2c1=O	.	34	-14	1	46
Cc1ccc(OCC(=O)NCCNC(=O)c2ccco2)cc1C	-10	-4	-3	2	52*
CNC[C@H]1Oc2cc(-c3ccccc3F)ccc2S(=O)(=O)N([C@H](C)CO)C[C@@H]1C	-5	.	-4	.	.
COc1ccc2c(=O)c(-c3ccc4c(c3)OCO4)coc2c1	32	20	69*	-17	70*
O=C(c1ccc(CSc2nc3ccncc3[nH]2)cc1)N1CCCCCC1	15	-30	27	23	12

Source: PubChem BioAssay (several laboratories)
